Publication PMC5540273 (PLoS ONE, 2017)

Tests used:
Conditions in all cases: concentration: 1 μM, replicates: in singlicate; n = 1
[1] = tested on: TIE1
[2] = tested on: T1, TIE2
T1 construct: gene TEK

[3] = tested on: TLK1
[4] = tested on: TLK2
[5] = tested on: TNIK
[6] = tested on: TNK1
[7] = tested on: TNK2
[8] = tested on: TNNI3K
[9] = tested on: T2, TRKA
T2 construct: gene NTRK1

[10] = tested on: TRKB
[11] = tested on: T3, TRKC
T3 construct: gene NTRK3

[12] = tested on: TRPM6
[13] = tested on: TSSK1B
[14] = tested on: TSSK3
[15] = tested on: TTK
[16] = tested on: TXK
[17] = tested on: TYK2(JH1domain-catalytic)
[18] = tested on: TYK2(JH2domain-pseudokinase)
[19] = tested on: TYRO3
[20] = tested on: ULK1
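Also: KINOMEscan kinase panel screen.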

Row | SMILES | %Inh [1] [%] | %Inh [2] [%] | %Inh [3] [%] | %Inh [4] [%] | %Inh [5] [%] | %Inh [6] [%] | %Inh [7] [%] | %Inh [8] [%] | %Inh [9] [%] | %Inh [10] [%] | %Inh [11] [%] | %Inh [12] [%] | %Inh [13] [%] | %Inh [14] [%] | %Inh [15] [%] | %Inh [16] [%] | %Inh [17] [%] | %Inh [18] [%] | %Inh [19] [%] | %Inh [20] [%]
1 | Fc1cccc(COc2ccc(Nc3ncnc4sc(-c5ccc[nH]5)cc34)cc2Cl)c1 [GW707818] | 0 | 16 | 25 | 11 | 0 | 0 | 13 | 13 | 22 | 0 | 14 | 30 | 0 | 7 | 0 | 5 | 17 | 10 | 0 | 0
2 | Clc1cccc(-c2nc(Nc3ccncc3)c3ccccc3n2)c1 [GW873004] | 0 | 48 | 0 | 0 | 0 | 59 | 40 | 0 | 0 | 0 | 0 | 0 | 19 | 0 | 0 | 1 | 0 | 13 | 58 | 0
3 | COC(=O)c1cccc(NC(=O)NCCNc2ccnc(Nc3ccc(F)cc3)n2)c1 [GSK1379883] | 0 | 0 | 1 | 0 | 0 | 0 | 14 | 0 | 19 | 0 | 12 | 0 | 0 | 23 | 0 | 0 | 11 | 20 | 0 | 0
4 | CCC(CC)(CC)n1cnc2c(N)ncnc21 [SKF-97620] | 21 | 8 | 27 | 2 | 100 | 6 | 0 | 0 | 41 | 26 | 37 | 58 | 0 | 3 | 0 | 0 | 21 | 41 | 12 | 31
5 | Nc1n[nH]c2nnc(-c3ccccc3)cc12 [SB-517389] | 0 | 0 | 15 | 0 | 0 | 0 | 20 | 13 | 0 | 0 | 0 | 35 | 9 | 100 | 0 | 25 | 36 | 79 | 0 | 20
6 | O=C(Nc1n[nH]c2nc(-c3ccco3)c(Br)cc12)c1ccc(CN2CCCC2)cc1.O=C(O)[C@H](O)[C@@H](O)C(=O)O [SB-742352] | 0 | 0 | 3 | 0 | 14 | 38 | 0 | 12 | 18 | 0 | 0 | 0 | 0 | 0 | 0 | 2 | 0 | 0 | 0 | 13
7 | Nc1nc(-c2ccccn2)c(-c2ccnc3ccccc23)s1 [GW548057] | 0 | 0 | 12 | 4 | 33 | 0 | 5 | 0 | 49 | 0 | 45 | 0 | 0 | 9 | 2 | 0 | 24 | 29 | 0 | 0
8 | CCc1nc(-c2cccc(N(C)S(=O)(=O)c3ccccc3)c2)c(-c2ccnc(Nc3ccc(N4CCN(C(C)=O)CC4)nc3)n2)s1 [GSK1645895] | 5 | 18 | 26 | 20 | 4 | 29 | 3 | 0 | 0 | 0 | 0 | 56 | 0 | 15 | 9 | 15 | 0 | 14 | 0 | 4
9 | COc1ccc(Nc2nccc(N3CCC(NC(=O)c4cccc(NC(C)=O)c4)C3)n2)cc1 (centres unmarked) [GSK1379732] | 0 | 0 | 0 | 0 | 0 | 0 | 7 | 7 | 37 | 40 | 43 | 0 | 14 | 11 | 8 | 5 | 36 | 30 | 0 | 0
10 | Cc1cccc(-c2nc(Nc3ccc4[nH]nnc4c3)c3ccccc3n2)n1 [GW867587] | 0 | 0 | 0 | 0 | 0 | 24 | 0 | 0 | 0 | 0 | 0 | 0 | 0 | 0 | 0 | 0 | 0 | 42 | 0 | 0
